Rows were chosen to be rich in hits. Some 2.7% of all compounds tested hit in one or more screens of this group.
Nrf2 ARE act: activators of Nrf2 (ARE) signaling | AREc32 ARE-luciferase reporter (MCF7-derived line), luminescence, 24 h | Potency, µM (series often up to 46.1 µM), hits mostly activators | AID 624171 | 410,000 compounds, 0.31% hits; further: nearly all actives have a fitted effect of over 65% in size
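Each well held 1000 AREc32 cells, which were incubated with compound for 24 hr at 37 deg C after overnight attachment, and ARE reporter activity was quantified by firefly luciferase luminescence.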
ALOX12 inh: ALOX12 (human) lipoxygenase inhibition. P18054. purified 12hLO, xylenol orange hydroperoxide absorbance. Potency, µM (titrated, usually from 108 µM), hits mostly inhibitors. 580,000 compounds, 1.1% hits. AID 1671190
Target sequence (P18054 whole entry, looked up): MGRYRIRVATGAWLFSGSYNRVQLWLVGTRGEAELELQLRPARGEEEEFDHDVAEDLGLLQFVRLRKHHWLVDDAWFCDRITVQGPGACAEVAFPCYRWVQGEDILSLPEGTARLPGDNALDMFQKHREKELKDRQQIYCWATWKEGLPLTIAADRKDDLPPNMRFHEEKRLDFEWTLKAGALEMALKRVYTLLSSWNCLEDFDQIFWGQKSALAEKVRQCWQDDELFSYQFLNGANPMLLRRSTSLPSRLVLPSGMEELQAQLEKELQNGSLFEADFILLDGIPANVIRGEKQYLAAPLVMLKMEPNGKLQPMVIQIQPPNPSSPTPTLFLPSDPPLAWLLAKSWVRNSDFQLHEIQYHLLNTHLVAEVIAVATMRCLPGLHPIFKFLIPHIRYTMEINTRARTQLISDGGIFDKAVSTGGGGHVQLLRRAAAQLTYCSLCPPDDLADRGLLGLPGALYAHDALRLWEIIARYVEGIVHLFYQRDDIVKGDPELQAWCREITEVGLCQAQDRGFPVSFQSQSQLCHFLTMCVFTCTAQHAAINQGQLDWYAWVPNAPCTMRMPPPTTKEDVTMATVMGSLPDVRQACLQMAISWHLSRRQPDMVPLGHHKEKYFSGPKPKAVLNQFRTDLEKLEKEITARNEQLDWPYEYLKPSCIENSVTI
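Hydroperoxide product was detected by ferrous iron/xylenol orange as the 573 to 405 nm absorbance ratio. Arachidonic acid at 40 uM (final) was turned over for 30 min at room temperature by 150 nM human 12hLO, pH 7.0 Hepes buffer, after 15 min compound preincubation.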
ERG-DNA inh: blocks human ERG Ets domain binding to DNA | P11308 | AID 624246 | 370,000 compounds, 0.028% hits | Potency, µM (highest dose often 76.9 µM), most hits filed as inhibitors | fluorescence polarization, His-ERG Ets domain / labelled DNA; active means well fitted inhibition curve with a large enough effect in the polarisation, with a control signal flat; inconclusive means small, poorly fitted or top-dose-only effect, or effect the other way, or a change in a side signal; inactive means no such curve, though single readings can be large or run the other way; the % refers to the polarisation;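 further: polarization taken with two DNA probes labelled with fluorescein and Texas red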
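His-tagged ERG Ets domain (1 uM in the protein solution; 300mM KCl, 50mM Tris-HCl, 1mM EDTA, 1mM DTT, pH 7.5) received compound, then a probe mix of 5 nM fluorescein-DNA and 100nM Texas-615-DNA. Fluorescence polarization was read for both dyes.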
A549 tox: counter-screen for Nrf2 inhibitors: cytotoxicity in A549 cells; A549 ARE-Fluc cells, CellTiter-Fluor viability, 18-24 h; Potency, µM (series often up to 46 µM), actives largely listed as inhibitors; 390,000 compounds, 0.16% hits
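Cytotoxicity counterscreen: CellTiter-Fluor fluorescence was measured in A549 ARE_Fluc cells after 18-24 h of compound exposure in a concentration series. The subsequent BugLite luminescent read reports ARE-luciferase activity.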
Nrf2 block: Nrf2 pathway inhibition; A549 ARE-Fluc reporter, luciferase luminescence, 18-24 h; Potency, µM (titrated, usually from 46 µM), most hits filed as inhibitors; 360,000 compounds, 2.1% hits; further: nearly all actives have a fitted effect of over 60% in size
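Reporter: ARE-Fluc in A549. Exposure: 18-24 h, 37 °C, 5% CO2, 5% FBS OPTI-MEM. Readouts: fluorescent cytotoxicity (CellTiter-Fluor), then luminescent Nrf2 signal after BugLite.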
LDHA block: inhibitors of human lactate dehydrogenase A | P00338 | purified LDHA, NADH/diaphorase-resazurin fluorescence; hits give low values | activity change, % (values are at about 110 or 230 µM) | 480,000 compounds, 0.15% hits | AID 1347041; in the data active means activity change below about -30%; inconclusive means mostly about -25% to -30%
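Human LDH5 at 2 nM final in Tris HCl pH 7.4 with 0.06 mM NADH and 0.2 mM pyruvate, reacted 5 minutes at room temperature. Remaining NADH coupled via diaphorase/resazurin; resorufin fluorescence read at 0 and 20 minutes, normalized to enzyme-free and DMSO wells.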
Hits are given with their value; n = inactive; u = inconclusive; x = no result given; ! = not confirmed by another sample; [ ] = remark or other dose. Unless noted, the call rests on the fitted dose curve; in most records, active means well fitted curve in the direction sought with a large enough effect; inconclusive means small, poorly fitted or top-dose-only effect, or another doubt; inactive means no such curve, though single readings can be large; an effect the other way counts as inactive or inconclusive.

SMILES | Nrf2 ARE act | ALOX12 inh | ERG-DNA inh | A549 tox | Nrf2 block | LDHA block
Cc1ccc(NS(=O)(=O)c2cccc(C(=O)NCC3CCCO3)c2)cc1 (stereo not drawn) | n | u | n | n | 21µM | n
Cc1nc2nc(N(Cc3ccc(F)cc3)C(=O)c3ccco3)[nH]n2c(=O)c1C | x | n | x | x | x | n
COC(=O)c1cccc(NC(=O)c2ccc(S(=O)(=O)N(C)c3ccccc3OC)cc2)c1 | n | n | x | x | x | n
O=C(CCCN1C(=O)/C(=C/c2ccccc2Cl)SC1=S)NNC(=O)c1ccncc1 | n | n | n | n | 26µM | n
COc1ccc(S(=O)(=O)NCc2ccccn2)cc1NC(=O)c1ccc(Cl)cc1 | n | n | n | n | n | n
Cc1cc(-c2ccc(S(=O)(=O)N3CCN(c4ccccc4)CC3)s2)n[nH]1 | x | u | x | x | x | n
O=C(Nc1ccc(Nc2ccncc2)cc1)c1ccc([N+](=O)[O-])cc1 | n | n | n | n | 18µM | n
COc1cc(OC)c(C(=O)C=Cc2ccc(OC)c(OC)c2)c(OC)c1 | 11.2µM | n | n | n | u | n
COc1ccc(-c2c(C3C4C=CCC(C)C4C(=O)N3Cc3ccccc3)ccc3ccccc23)cc1OC (stereo not drawn) | x | x | x | n | 21µM | x
CC(C)c1ccc(NC(=S)NCCc2c[nH]c3ccccc23)cc1 | n | 35µM | n | u | u | n
CCc1ccccc1OCC(=O)OCc1ccc(Cl)cc1 | x | n | x | x | x | n
O=C(NCc1cccnc1)/C(=C\c1ccc(-c2cccc(Cl)c2)o1)S(=O)(=O)c1ccccc1 | u | n | n | 20.6µM | 20.6µM | n
COc1ccc(CCNC(=O)C(=O)NCC2OCCN2S(=O)(=O)c2ccc3c(c2)OCCO3)cc1 (stereo not drawn) | n | n | n | n | 9.2µM | n
COCCN=c1scc(-c2ccco2)n1/N=C/c1ccc(O)c(O)c1O | n | u | n | n | n | n
COC(=O)CN1C(=S)N(c2ccc(Cl)cc2)C(=O)C1CC(=O)Nc1ccc(F)cc1 (stereo not drawn) | n | u | n | n | n | n
Cc1ccc2nc(N3C(=O)C(O)=C(C(=O)c4ccco4)C3c3ccc(O)cc3)sc2c1 (stereo not drawn) | x | 22µM! | x | x | x | n
C=C(C)Cn1c(SCCc2ccccc2)nc2c1c(=O)n(C)c(=O)n2C | x | n | x | x | x | n
CCc1ccc(NC(=S)NCCCO)cc1 | x | n | x | x | x | n
Cc1noc(-c2ccc(OCc3ccccc3F)cc2O)c1-c1ccc(Br)cc1 | x | u | x | x | x | n
Cc1cc(N)ccc1C(C)C | x | u | x | x | x | n
Cn1c(=O)c2c(ncn2CCC(=O)Nc2ccc(F)c(F)c2)n(C)c1=O | x | n | x | x | x | n
FC(F)(F)c1cccc(-n2cccc2/C=N/n2cnnc2)c1 | n | 14µM | n | n | n | n
O=S(=O)(c1cccs1)N(Cc1ccco1)Cc1cccs1 | x | u | x | x | x | n
Oc1c(CN2CCCCC2)cc(Br)c2cccnc12 | n | 5.62µM | n | n | u | n
NC(=O)CSc1nnc(-c2ccccc2Cl)n1-c1cccc(C(F)(F)F)c1 | x | n | x | x | x | n
SMILES | Nrf2 ARE act | ALOX12 inh | ERG-DNA inh | A549 tox | Nrf2 block | LDHA block
COc1ccc2c(c1)CCC2=O | x | x | x | x | x | n
S=c1[nH]c2ccccc2s1 | x | 28µM! | x | x | x | n
O=C(CN1CCN(CC(=O)Nc2ccccc2C(=O)c2ccccc2)CC1)Nc1ccc(F)cc1 | x | n | x | x | x | -32
CC(Oc1ccc(Br)cc1)c1nc2c3ccccc3nc(=S)n2[nH]1 (stereo not drawn) | u | 3.55µM | n | n | u | n
COc1cc(OC)cc(C(=O)NC(=S)Nc2ccc(N3CCCC3)cc2)c1 | n[9.22 µM] | 44.7µM | n | n | n | n
CC(Oc1ccc(F)cc1)C(=O)Nc1cc(S(=O)(=O)N2CCOCC2)ccc1N1CCCCC1 (stereo not drawn) | n | n | n | u | 21µM | n
CC1(c2ccc3c(c2)OCCO3)NC(=O)N(CC(=O)c2cn(CCC#N)c3ccccc23)C1=O (stereo not drawn) | x | u | x | x | x | n
CCCCCOc1ccc(/C=C2\CCc3ccccc3C2=O)cc1 | x | u | x | x | x | n
CN(C)S(=O)(=O)c1cccc(NC(=O)CSc2nc3ccccc3n2-c2ccccc2)c1 | n | n | n | u | 18µM | n
COc1cccc(C(=O)Nc2cccc3ccc(C)nc23)c1 | x | n | x | x | x | n
COc1ccc(-c2noc3c2-c2nc(-c4ccccc4F)sc2CC3)cc1 | n | 39.8µM | n | n | n | n
Cc1cc2oc(=O)cc(-c3ccccc3)c2c2occ(-c3ccccc3)c12 | x | n | x | x | x | n

Screens: PubChem, National Center for Advancing Translational Sciences (NCATS)
